From PubChem BioAssay (NCATS)
Where “and” joins values, the source holds several entries; their conditions need not be identical. Identical values can stand only once. Records with an inconclusive call do not appear. Calls of active or inactive are those of the source. Calls follow the shape of the full dose curve.

Test: qHTS Assay for Lipid Storage Modulators (AID 1519); as to activity change, negative = inhibition: % is scaled to controls: 0 for no effect and ±100 for the full control effect
Details: Drosophila S3 cells, BODIPY lipid droplet/cell ratio, laser cytometry, cells loaded with oleic acid
Description: NIH Molecular Libraries Probe Production Centers Network [MLPCN]
NIH Chemical Genomics Center [NCGC]
Assay Submitter (PI): Beller, Mathias; Max-Planck-Institut fur Biophysikalische Chemie
NCGC Assay Overview: Storing lipids as a reservoir for energy or the anabolism of elementary metabolites is a common feature of probably all cells and is conserved from bacteria to humans. The universal cellular lipid storage organelle is the so-called lipid storage droplet (LD). Although ubiquitous, LDs share a simple structure composed of a hydrophobic core that harbors the storage lipids, which is shielded by a droplet-specific phospholipid monolayer to which proteins are attached. The current model of LD biogenesis involves an incorporation of the lipid core into the membrane leaflets of the endoplasmic reticulum (ER) followed by a subsequent budding-like maturation of a LD, which ultimately pinches off. Once released, LD volume can increase by localized lipogenesis or fusion of existing droplets. Storage lipids are re-mobilized enzymatically by lipase activity. Lipase regulation in the adipocyte is heavily studied and involves multiple components including catecholamine signaling, the LD-associated proteins Perilipin and comparative gene identification-58 (CGI-58) and at least two lipases named hormone sensitive lipase (HSL) and adipocyte triglyceride lipase (ATGL). LD regulation outside of the adipocyte is poorly understood and only few components are known. However, there is an urgent need to learn more about ectopic fat depots as mislocalized storage of lipids, for example in the liver or muscle, is an eminent health problem associated with insulin resistance or the metabolic syndrome. We developed a laser-scanning cytometer assay to enable 1,536-well screening and combined the results of the small molecules screen with an RNAi database based on lipid storage.
NCGC Assay Protocol Summary:
We dispensed 4 uL of cells at 1.25 x 10^6 cells/mL into LoBase Aurora COC 1,536-well plates (black walled, clear bottom) with a bottle-valve solenoid-based dispenser (Aurora) to obtain 5,000 cells/well. Triacsin C (Sigma-Aldrich T-4540), an inhibitor of long-chain fatty acyl CoA synthetase that blocks synthesis of triglycerides, was used as a positive control for lipid under-storage. A total of 23 nL of compound solution of different concentrations were transferred to the assay plates using a Kalypsys pin tool equipped with a 1,536-pin array containing 10-nL slotted pins (FP1S10, 0.457-mm diameter, 50.8 mm long; V&P Scientific). One microliter of oleic acid (400 uM) was added, and the plate was lidded with stainless steel rubber gasket lined lids containing pinholes. […] Fluorescence was detected by excitation of the fluorophores with a 488-nm laser on an Acumen Explorer (TTP Lab Tech). The total intensity in channel 1 (500-530 nm) reflected lipid droplet accumulation. […] The ratio of the total intensity in PMT channel 1 over total intensity of channel 3 was also calculated. Percent activity was computed relative to an internal control (100% inhibited lipid droplet deposition due to the presence of 20 uM Triacsin C), which was added to 32 wells/plate.

[1] = measured here: cell count channel max response
[2] = measured here: lipid channel max response

SMILES	activity change, negative = inhibition (at 25.7 µM (top of the series))	max response [1]	max response [2]	activity change, negative = inhibition (at 57.5 µM (top of the series))
COc1ccc(-c2ccc(N)[n+](CCCC(=O)O)n2)cc1	-0.132% (inactive)	3.21%	7.04%	–
NC/C=C\C(=O)O	–	-7.52% and 26.3%	-6.79% and 26.6%	4.68% (inactive) and 0.384% (inactive)
COc1ccccc1N1CCN(CCCNc2c(C)c(=O)n(C)c(=O)n2C)CC1	–	38.5%	37.3%	-0.317% (inactive)
CN1C2CCC1CC(OC(c1ccccc1)c1ccccc1)C2 (configuration not stated)	–	-8.64%	-8.59%	-0.901% (inactive)
CC(=O)/C(C)=N/O	–	5.13%	6.8%	2.05% (inactive)
O=C(O)Cc1c[nH]c2ccc(O)cc12	–	-19.7%	-16.3%	1.1% (inactive)
CSC(=N)N	–	53.5%	52.9%	-0.307% (inactive)
O=c1[nH]ccc2c(O)cccc12	–	-28%	-29.5%	1.52% (inactive)
COc1ccc2c(c1)c(CC(=O)O)c(C)n2Cc1ccc(Cl)cc1	–	-35.2%	-34.3%	-1.87% (inactive)
O=c1onc2cnc3ccccc3n12	–	54.3%	54.9%	0.198% (inactive)
C#CCn1c(=O)c2c(ncn2C)n(C)c1=O	–	-11.8%	-10.7%	2.4% (inactive)
N[C@@H](CCCC(=O)O)C(=O)O	–	-26.7%	-26.8%	0.27% (inactive)
Cc1cccc(C)c1OCC(N)C(C)C (configuration not stated)	–	60.7%	59.8%	0.702% (inactive)
O=C(O)C1=CCNCC1	–	-10.7% and 4.5%	-10.6% and 21.6%	1.16% (inactive) and 3.31% (inactive)
